Experimental data taken from ChEMBL document CHEMBL3988442, “University of Dundee, Small-Polar-MMV Screening Library” (2021).
The campaign covered roughly 48,000 compounds. About 13,000 (27%) showed an effect of 50% or more. This is one part of the list.

The molecules below were run on Wolbachia pipientis (assay: Anti-Wolbachia Cell-Based Screen). Details: 5 µM.
Format: functional
Design: scale not given: in the data most compounds retested in dose-response had high values

| SMILES | Percent Effect |
| --- | --- |
| CCc1ccc(CN2CCC3(CC2)NC(=O)CC3c2ccncc2)o1.O=C(O)C(F)(F)F.O=C(O)C(F)(F)F (stereo unspecified) | -16.11% |
| Cn1ccc2c(C(=O)N3CCC(C(N)=O)CC3)cccc21 | 2.253% |
| CNS(=O)(=O)c1cccc(C(C)NCc2ccc(C)o2)c1 (stereo unspecified) | -6.612% |
| Cc1ccnc(N2CCN(C3CCS(=O)(=O)C3)CC2)n1 (stereo unspecified) | 0.9659% |
| CC(=O)N1CCCN(C(=O)c2cnc(OC(C)C)c(Cl)c2)CC1 | -53.74% |
| COCCOc1ccc(C(=O)N[C@@H]2CNCCC[C@H]2O)cc1 | -1.711% |
| CNC(=O)C1(CCCc2ccncc2)CCN1.O=C(O)C(F)(F)F (stereo unspecified) | 127.6% |
| Cn1cc(C2CCCN2C(=O)c2cnc(-c3ccco3)s2)cn1 (stereo unspecified) | 97.73% |
| CCN(CC)S(=O)(=O)N1CCC(c2nccn2Cc2ccccn2)CC1 | 1.2% |
| Cc1nc(C)n(C2CCCN(C(=O)c3cn4cccnc4n3)C2)n1 (stereo unspecified) | 114.3% |
| COCc1noc(C2(c3ccc(OC)cc3)CCOCC2)n1 | -14.42% |
| O=C(NC1CC1)[C@H]1COC[C@H]2CN(c3ncc(F)cn3)C[C@H]21 | -1.694% |
| CSC(C)CC(=O)N1CCC(n2ccnn2)CC1 (stereo unspecified) | 6.562% |
| Cc1noc(CN2CCN(C(C)C(=O)NCc3cccs3)CC2)n1 (stereo unspecified) | 10.97% |
| O=C(NC1(c2nnn(CC3CCCO3)n2)CCCC1)c1ccccc1 (stereo unspecified) | -21.33% |
| Cc1nnc(CN(C)CCc2nc(-c3cccc(Cl)c3)no2)n1C | -15.48% |
| Cc1cc(C)c(-n2cccn2)c(CN2CCOCC(CN(C)C)C2)c1 (stereo unspecified) | 9.231% |
| CCS(=O)(=O)NCCN1CCN(C(C#N)c2ccccc2)CC1 (stereo unspecified) | 106.3% |
| Cc1nc(C)n(CC2CN(c3nnc(C)c(C)c3C#N)CCO2)n1 (stereo unspecified) | -9.439% |
| CN(c1ccncn1)C1CC2(CCN(C(=O)CCc3cccs3)C2)C1 (stereo unspecified) | -6.442% |
| Cc1occc1C(=O)N1CCC2(CCN(Cc3nccs3)C2)CC1.O=C(O)C(F)(F)F | -10.35% |
| CN(Cc1ccc(F)cc1)[C@@H]1CN(C(=O)c2cccs2)C[C@H]1O | 3.837% |

| SMILES | Percent Effect |
| --- | --- |
| c1cncc(-c2noc(CNC3CCCN(c4cccnn4)C3)n2)c1 (stereo unspecified) | -17.88% |
| Cc1nc(N)ncc1C(=O)N1CCCC(CCc2ccccc2F)C1 (stereo unspecified) | 102.1% |
| Cc1cncnc1C1CCN(CCO)CC1 | 125.7% |
| COc1cc(C)sc1C(=O)NCCNc1ccccc1 | -4.959% |
| Cc1ccc(CN(C)C(=O)C(C)n2cncn2)o1 (stereo unspecified) | -9.156% |
| CC(C)N(C)C(=O)C1CSCN1S(=O)(=O)c1ccccc1F (stereo unspecified) | 0.8894% |
| Cc1cnc(CN2CCOC(CNc3cccnn3)C2)cn1 (stereo unspecified) | 0.4879% |
| Cc1cccc(N(CCC(N)=O)CC(=O)Nc2cc(Cl)ccc2Cl)c1 | -1.848% |
| COc1ccc(C2(c3nc(-c4cnn(C)c4)no3)CCOCC2)cc1 | -8.889% |
| CC1COC2(CCN(C(=O)Cc3ccncc3)CC2)C1.O=C(O)C(F)(F)F (stereo unspecified) | 99.32% |
| COc1ccsc1C(=O)N1CCCC1c1c(C)nn(C)c1OC (stereo unspecified) | -20.58% |
| CN1CCN(CCC(F)(F)C(F)F)CC12CCNC(=O)CC2 (stereo unspecified) | 7.69% |
| Cc1ccc(C(=O)NCC2(O)CCOCC2)cc1F | -12.72% |
| CCc1cc(C(=O)N2CCC3(CCCN(CC4CC4)C3=O)C2)cs1 (stereo unspecified) | 55.55% |
| COCc1nc2n(n1)CCCC2Nc1nc(C(C)C)ns1 (stereo unspecified) | -13.74% |
| Cc1cccc(-c2nc(CN3CCc4cnc(C)nc4C3)no2)c1 | 0.7919% |
| O=C(NS(=O)(=O)c1ccccc1)c1ccccc1F | -14.83% |
| CC(C)NC(=O)N1CC[C@@H](N(C)C)[C@@H]1Cc1ccccc1.O=C(O)C(F)(F)F | 0.7735% |
| CCN(CC)C(=O)CSc1ccc(C(F)(F)F)cn1 | 0.9721% |
| Cc1cccc(-c2noc(CN3CCc4nn(C)c(=O)cc4C3)n2)c1 | -3.74% |
| Cc1nc(-c2ccncc2)nc(N(C)CCc2ccncc2)c1C | 0.9394% |
| Cn1ccc(C(=O)N2CCCC2c2ccc3c(c2)OCCO3)cc1=O (stereo unspecified) | 4.386% |

| SMILES | Percent Effect |
| --- | --- |
| O=C(O)C(F)(F)F.O=C([C@@H]1COC[C@H]2CN(C3CCCC3)C[C@H]21)N1CCCCO1 | 2.547% |
| CC(C)CCN1CCC2(CC1)CN(C(=O)c1cnccn1)CCO2.O=C(O)C(F)(F)F | -8.642% |
| CC(=O)N1Cc2ccccc2CC1C(=O)Nc1cc(C)ccn1 (stereo unspecified) | -13.21% |
| Cc1ccc(CN2CCC3(CCCN(C(=O)N(C)C)C3)C2)cc1 (stereo unspecified) | -1.979% |
| Cc1cc(C)c2c(c1)C(CC(=O)O)C(=O)N2 (stereo unspecified) | 1.764% |
| Cc1ccc([C@@H]2CN(C(=O)CCc3cc(Cl)no3)C[C@H]2N(C)C)cc1 | -9.949% |
| CN(C)Cc1nnc2n1CCN(Cc1cccnc1)C2 | -0.7549% |
| CC[C@@]1(O)CCN(CCCOc2ccc(C(N)=O)cc2)C[C@H]1O | 95.4% |
| COCCC(=O)N1C[C@H](C(C)C)[C@@H](N(C)C)C1 | 108.6% |
| Cc1cc(N(C)C)nc(N2CCn3c(nnc3C3CC3)C2)n1 | -9.903% |
| O=C(O)[C@@H]1CN(C(=O)c2ccc(O)cc2)C[C@H]1c1cccc(F)c1 | 133.5% |
| Cc1noc(C)c1-c1cc(CCC2CN(C(=O)C(C)C)CCO2)ncn1 (stereo unspecified) | 137.5% |
| c1ccc2cc(OCCN3CCOC(Cn4cncn4)C3)ccc2c1 (stereo unspecified) | 0.3629% |
| CCc1cnc(N2C[C@@H]3[C@@H](C(=O)N(C)C)CCS(=O)(=O)[C@@H]3C2)nc1 | 108.3% |
| CCC(C)N(Cc1ccc(C)cc1)Cc1c[nH]c(C)n1 (stereo unspecified) | 14.09% |
| c1ccc2c(N3CCCCC3)cnnc2c1 | -32.94% |
| Fc1cc(CN2CCOC3(CCOCC3)C2)ccc1Cl | 8.168% |
| CC(C)(C)c1ncc(C(=O)NCCNC(=O)c2ccc(O)cc2)s1 | 102.8% |
| CN1CCN(C(=O)c2n[nH]c3c2CN(Cc2nccs2)CC3)CC1 | -8.434% |
| c1ccc(Cc2nnc(CN3CCCCC3Cn3cncn3)o2)cc1 (stereo unspecified) | 108.9% |
| CN(C)CCN(C)C(=O)Cn1cccc2cc(-c3ccc(F)cc3)nc1-2 | 149.6% |
| CN(C)CCn1c(=O)oc2ccc(NC(=O)c3cc(Cl)c[nH]3)cc21 | -2.174% |
